This is an account of results in PubChem BioAssay.

A short description of assay [1]: enhancers of SMN2 over SMN1 splicing, cell-based, SMN2/SMN1 luciferase reporters (AID 1598). To be noted: SMN2 vs SMN1 luciferase splicing reporter cells, at 10 µM; SMN1 luciferase ratio: measured here: SMN1 luciferase reporter average; SMN2 luciferase ratio: measured here: SMN2 luciferase reporter average, stronger effect = higher value; SMN2/SMN1 luciferase ratio: stronger effect = higher value. On the technique in general: In a reporter assay the amount or activity of a reporter protein is the signal.

The test system of assay [2] is Hepatitis C virus NS3 helicase. Put plainly: HCV NS3 helicase inhibitors, primary screen, biochemical, fluorescence polarization, LOPAC1280 library (AID 687035; in the data active = inhibition above about 37%). To be noted: Purified HCV NS3 helicase, Cy5-dT15 ssDNA binding fluorescence polarization; stronger effect = higher value; concentration not given here. (Fluorescence polarisation rises when a labelled molecule tumbles more slowly, as on binding a larger partner.)

Assay [3] in a line: Cy5 fluorescence quenching or enhancement artefacts, artefact control for HCV NS3 helicase inhibitor project, biochemical, LOPAC1280 (AID 687037). As to conditions: Cy5-DNA-NS3h complex fluorescence interference counterscreen. For orientation: The purpose of a counterscreen is to sort out artefacts and off-target activity.
Assay [4] deals with Aerobactin synthetase IucA (Klebsiella pneumoniae). As to the kind of experiment: IucA aerobactin synthetase inhibitors, biochemical, Tocris library, absorbance (AID 1345561).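 Also: 100% = enzyme without compound and 0% = no enzyme.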 To be noted: purified IucA enzyme assay, absorbance (OD) read-out; stronger effect = lower value;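 tested at 8 µM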.
For assay [5], the system named is Aerobactin synthetase IucA (Klebsiella pneumoniae, hypervirulent). Put plainly: IucA enzyme inhibition, biochemical, LOPAC library, absorbance readout (AID 1346212).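 Also: 100% = no compound wells and 0% = no enzyme wells.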 As to conditions: IucA enzyme assay, absorbance (OD) readout; stronger effect = lower value;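 tested at 8 µM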.
Assay [6] can be described thus: growth inhibition of DIPG glioma cells, dose response, cell-based, SU-DIPG-XVII, MIPE5.0, CellTiter-Glo, qHTS (AID 1347060; cut-off not given, nearly all actives have AC50 up to about 26 µM;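 as to AC50: cells exposed to compound for 48 hours before viability readout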). As to conditions: SU-DIPG-XVII viability, CellTiter-Glo ATP luminescence.
A short description of assay [7]: growth inhibition of DIPG glioma cells, dose response, cell-based, SU-DIPG-IV, MIPE4.0, CellTiter-Glo, qHTS (AID 1347063; cut-off not given, nearly all actives have AC50 up to about 30 µM;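 also: compound exposure lasted 48 hours before the viability readout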). As to conditions: SU-DIPG-IV viability, CellTiter-Glo ATP luminescence.
The nature of assay [8]: SU-DIPG-VI glioma cell viability, MIPE4.0 library, CellTiter-Glo luminescence, qHTS (AID 1347066; cut-off not given, nearly all actives have AC50 up to about 30 µM;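 also: cells exposed to compound for 48 hours before readout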). To be noted: CellTiter-Glo ATP luminescence.
Assay [9] in a line: JHH-DIPG-1 glioma cell viability, MIPE5.0 library, CellTiter-Glo luminescence, qHTS (AID 1347067; cut-off not given, nearly all actives have AC50 up to about 26 µM;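 also: cells exposed to compound for 48 hours before readout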). As to conditions: JHH-DIPG-1 glioma viability, CellTiter-Glo ATP luminescence.
Assay [10] is described as follows: SU-DIPG-XXV glioma cell viability, MIPE5.0 library, qHTS (AID 1347068; cut-off not given, nearly all actives have IC50 up to about 30 µM;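 as to IC50: cells exposed to compound for 48 hours before viability readout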).
Assay [11] in a line: inhibitors of Cryptococcus chitosan production, flow cytometry, Cibacron Brilliant Red staining (AID 1347148).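 Also: compound exposure lasted three days at 37 degrees C.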 To be noted: Cryptococcus neoformans chitosan, stronger effect = lower value; at 10 µM unless noted.
Assay [12] is described as follows: phospholipid biosynthesis inhibitors in animal cells, primary screen, cell-based, LOPAC library, screen 4 (AID 1347384). As to conditions: phospholipid biosynthesis inhibition screen, at 10 µM.
Assay [13] has as its target Calcium-dependent protein kinase 1 (Plasmodium falciparum (isolate 3D7)) (UniProt P62344). As to the kind of experiment: PfCDPK1 kinase inhibitors, biochemical, TCAMS library (AID 1159585; cut-off not given, nearly all actives have IC50 up to about 0.98 µM;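 also: inhibitors leave more ATP so luminescence rises with inhibition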). As to conditions: recombinant PfCDPK1, Kinase-Glo ATP depletion luminescence.
The target in assay [14] is Plasmodium falciparum protein kinase 6 (PK6, PF3D7_1337100) (UniProt Q8IDW1). Put plainly: PfPK6 kinase inhibitors, biochemical, TCAMS library (AID 1159586). To be noted: recombinant PfPK6, Kinase-Glo ATP depletion luminescence.
The target in assay [15] is Protein kinase 7 (PK7), Plasmodium falciparum 3D7 (PF3D7_0213400) (UniProt Q7YTF7). As to the kind of experiment: inhibition of Plasmodium PK7 catalytic activity – biochemical, TCAMS antimalarial set, Kinase-Glo luminescence (AID 1159587). As to conditions: recombinant PfPK7, Kinase-Glo ATP depletion luminescence.
For assay [16], the target named is Calcium-dependent protein kinase 4 (Plasmodium falciparum (isolate 3D7)) (UniProt Q8IBS5). Put plainly: PfCDPK4 kinase inhibitors, biochemical, TCAMS library (AID 1159588; cut-off not given, nearly all actives have IC50 up to about 0.91 µM). To be noted: recombinant PfCDPK4, Kinase-Glo ATP depletion luminescence.
Assay [17] is described as follows: growth inhibition of DIPG glioma cells, dose response, cell-based, SU-DIPG-XIII, MIPE4.0, CellTiter-Glo, qHTS (AID 1347061; cut-off not given, nearly all actives have AC50 up to about 37 µM;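 also: cells exposed to compound for 48 hours before readout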). As to conditions: SU-DIPG-XIII viability, CellTiter-Glo ATP luminescence.
Assay [18] is described as follows: growth inhibition of DIPG glioma cells, dose response, cell-based, JHH-DIPG-1, MIPE4.0, CellTiter-Glo, qHTS (AID 1347062; cut-off not given, nearly all actives have AC50 up to about 27 µM;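 as to AC50: cells exposed to compound for two days before readout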). As to conditions: JHH-DIPG-1 viability, CellTiter-Glo ATP luminescence.
The nature of assay [19]: growth inhibition of DIPG glioma cells, dose response, cell-based, SU-DIPG-XIII, MIPE5.0, CellTiter-Glo, qHTS (AID 1347064; cut-off not given, nearly all actives have AC50 up to about 23 µM;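 as to AC50: cells exposed to compound for 48 hours before the viability read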). As to conditions: SU-DIPG-XIII viability, CellTiter-Glo ATP luminescence.
Assay [20] in a line: viability loss in pontine glioma line – cell-based, SU-DIPG-XXV, MIPE5.0, CellTiter-Glo, qHTS, dose response (AID 1347065; cut-off not given, nearly all actives have AC50 up to about 26 µM;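 also: cells exposed to compound for 48 hours before ATP readout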). As to conditions: CellTiter-Glo ATP luminescence.

Values joined by “and” are separate entries in the source; they are usually repeats but may differ in a detail not shown here. Identical values can stand only once. Records with an inconclusive call do not appear. For some of these results: Potency and affinity values are given separately. Active and inactive are the calls of the source. Unless noted, no rule for the calls is given here.

Plasmodium falciparum protein kinase 6 (PK6, PF3D7_1337100), sequence (Q8IDW1 1-305): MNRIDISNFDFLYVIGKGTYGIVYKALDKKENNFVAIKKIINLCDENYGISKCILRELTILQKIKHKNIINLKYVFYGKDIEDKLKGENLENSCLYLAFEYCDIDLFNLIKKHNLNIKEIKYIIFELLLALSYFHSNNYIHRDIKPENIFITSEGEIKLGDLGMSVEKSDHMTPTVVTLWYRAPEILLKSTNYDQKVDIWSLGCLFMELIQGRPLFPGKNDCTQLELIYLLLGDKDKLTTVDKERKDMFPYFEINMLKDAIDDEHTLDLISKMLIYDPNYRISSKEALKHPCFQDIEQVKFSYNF
Calcium-dependent protein kinase 1 (Plasmodium falciparum (isolate 3D7)), sequence (P62344 whole entry, looked up): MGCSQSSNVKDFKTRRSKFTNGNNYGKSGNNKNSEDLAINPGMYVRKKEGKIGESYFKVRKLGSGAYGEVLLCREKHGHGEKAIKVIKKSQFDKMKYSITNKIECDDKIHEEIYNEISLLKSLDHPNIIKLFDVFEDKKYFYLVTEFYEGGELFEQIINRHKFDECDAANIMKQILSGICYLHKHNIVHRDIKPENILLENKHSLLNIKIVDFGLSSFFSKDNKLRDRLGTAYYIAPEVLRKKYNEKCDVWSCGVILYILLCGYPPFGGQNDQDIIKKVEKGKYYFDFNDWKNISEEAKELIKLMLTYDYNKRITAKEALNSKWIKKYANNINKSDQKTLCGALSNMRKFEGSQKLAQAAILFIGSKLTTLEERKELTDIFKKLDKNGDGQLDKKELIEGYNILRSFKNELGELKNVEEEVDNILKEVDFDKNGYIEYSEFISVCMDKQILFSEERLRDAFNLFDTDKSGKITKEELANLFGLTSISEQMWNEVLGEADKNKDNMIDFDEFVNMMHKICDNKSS
Calcium-dependent protein kinase 4 (Plasmodium falciparum (isolate 3D7)), sequence (Q8IBS5 whole entry, looked up): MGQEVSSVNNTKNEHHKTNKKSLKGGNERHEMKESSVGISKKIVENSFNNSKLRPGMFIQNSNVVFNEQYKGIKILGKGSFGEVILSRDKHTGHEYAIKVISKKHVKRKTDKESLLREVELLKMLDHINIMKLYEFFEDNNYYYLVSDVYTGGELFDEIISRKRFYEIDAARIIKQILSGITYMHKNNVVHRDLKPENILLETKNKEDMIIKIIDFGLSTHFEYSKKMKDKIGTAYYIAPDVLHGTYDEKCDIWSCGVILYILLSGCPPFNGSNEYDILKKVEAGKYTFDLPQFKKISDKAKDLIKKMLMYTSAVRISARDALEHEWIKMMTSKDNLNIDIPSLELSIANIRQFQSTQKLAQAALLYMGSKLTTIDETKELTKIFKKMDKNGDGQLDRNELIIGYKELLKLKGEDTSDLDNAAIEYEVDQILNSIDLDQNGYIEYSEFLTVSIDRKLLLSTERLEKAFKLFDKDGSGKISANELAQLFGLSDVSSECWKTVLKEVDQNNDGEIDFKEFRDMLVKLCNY
Protein kinase 7 (PK7), Plasmodium falciparum 3D7 (PF3D7_0213400), sequence (Q7YTF7 1-343): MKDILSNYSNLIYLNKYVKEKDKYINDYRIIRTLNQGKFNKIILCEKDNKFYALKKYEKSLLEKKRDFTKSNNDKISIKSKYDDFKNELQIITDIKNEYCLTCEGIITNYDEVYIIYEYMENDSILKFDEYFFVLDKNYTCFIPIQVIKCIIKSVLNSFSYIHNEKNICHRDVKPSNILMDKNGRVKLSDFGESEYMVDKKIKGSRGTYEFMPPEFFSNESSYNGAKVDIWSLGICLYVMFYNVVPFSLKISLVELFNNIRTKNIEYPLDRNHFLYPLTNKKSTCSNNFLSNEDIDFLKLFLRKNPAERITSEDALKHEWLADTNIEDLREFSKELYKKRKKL

For `CC[C@@]1(O)C(=O)OCc2c1cc1n(c2=O)Cc2cc3ccccc3nc2-1`, the SMN1 luciferase ratio in assay [1] stood at 0.16. Further, the SMN2/SMN1 luciferase ratio in [1] was 1.74 (active). Moreover, in [1], the SMN2 luciferase ratio came out at 0.26. Further, in assay [2], the inhibition – broadly, the change of the read-out against control, counted positive when it falls – was 0% (inactive). Moreover, the fluorescence ratio (interference) in assay [3] is 1 (inactive). The remaining activity (usually the signal under treatment as a percentage of the control signal) is 122% (inactive) in assay [4] and 90% (inactive) in assay [5]. Further, the figures for the concentration at half-maximal activity (AC50) in [6], in assay [7] and in [9] were 16.6 nM (active), 46.9 nM (active) and 1480 nM (active), respectively. The call in [8], in assay [10] and in assay [12] was inactive. The fold fluorescence in [11] is 6.75 [at 143.5 µM] (inactive).
As to `COc1ccc(C[C@H]2NC[C@H](O)[C@H]2OC(C)=O)cc1`, the outcome in [13], in assay [14], in assay [15] and in assay [16] was inactive. The remaining activity in assay [4] is 125% (inactive). Also, the fold fluorescence in [11] was 11.2 [at 188.5 µM] (inactive).
For the compound `CC1=C(O)C(=O)C=C2C1=CC=C1[C@@]2(C)CC[C@@]2(C)[C@@H]3C[C@](C)(C(=O)O)CC[C@]3(C)CC[C@]12C`, the AC50 (as a rule, the midpoint of the concentration-response curve, whichever way the signal moves) is 2090 nM (active) in assay [6]; 3320 nM (active) in assay [17]; 2640 nM (active) in [18]; 1320 nM (active) in [7]; 2350 nM (active) in assay [19]; 1660 nM (active) in assay [20]. Besides, the AC50 was 1180 nM (active) in assay [8] and 934 nM (active) in [9]. Also, in [10], the IC50 (commonly the point on the concentration scale where inhibition reaches its midpoint) was 11800 nM (active).
As for `NCCc1c[nH]c2ccccc12`, the inhibition in assay [2] is 0% (inactive). The fluorescence ratio (interference) in [3] is 1 (inactive). Also, in assay [5], the remaining activity is 89.5% (inactive). The call in assay [12] was inactive.
For `NC(N)=NOCC[C@H](N)C(=O)O`, in assay [2], the inhibition was 2% (inactive). The fluorescence ratio (interference) in assay [3] was 1 (inactive). In addition, the remaining activity in [5] is 106% (inactive) and 121% (inactive). The compound was called inactive in [12].
For the compound `OC1CCCCC1N1CCC(c2ccccc2)CC1` (stereo not given), the inhibition in assay [2] was -4% (inactive). For the same compound, the fluorescence ratio (interference) in assay [3] was 1 (inactive). Besides, the result in [12] was inactive.
In the case of `COC1=C[C@@H]2[C@@H]3Cc4ccc(OC)c(O)c4[C@]2(CCN3C)CC1=O`, the half-maximal activity concentration (AC50) is 3320 nM (active) in [17] and 935 nM (active) in [7]. Further, the call in assay [19], in assay [20], in [8], in [9] and in [10] was inactive.
For the compound `COc1cc(OC)c(OC)cc1C=O`, the result in assay [17], in assay [18], in assay [7] and in [8] was inactive.
Consider `CC[C@@H]1C(=O)OC[C@@H]1Cc1cncn1C`, for which the inhibition in assay [2] is -2% (inactive) and 1% (inactive). In addition, the fluorescence ratio (interference) in assay [3] was 1 (inactive). For the same compound, the remaining activity in assay [5] was 112% (inactive) and 106% (inactive).
For `COc1cc([C@@H]2c3cc4c(cc3[C@@H](O)C3COC(=O)C32)OCO4)cc(OC)c1O` (stereo not given in full), the figures for the AC50 in assay [6], in [19] and in [20] were 263 nM (active), 525 nM (active) and 417 nM (active), respectively. Besides, in assay [10], the half-inhibitory concentration (IC50) is 332 nM (active).
Regarding `CN1C2CCC1CC(OC(c1ccccc1)c1ccccc1N)C2` (stereo not given), in assay [2], the inhibition was -3% (inactive). Also, the fluorescence ratio (interference) in [3] was 1 (inactive). In addition, the remaining activity in [5] was 119% (inactive). Moreover, the outcome in [12] was inactive.
Regarding `O=C(O)CC[N+](=O)[O-]`, the inhibition in [2] is -3% (inactive). Besides, the fluorescence ratio (interference) in [3] was 1 (inactive). The remaining activity in assay [5] is 116% (inactive). The result in [12] was inactive.
As for `O=C1C=CC(=O)c2c(O)cccc21`, the fold fluorescence in assay [11] is 2.01 [at 287.1 µM] (active).
`O=C1C=C2C(=CCOC2O)O1` (stereo not given): in assay [1], the SMN1 luciferase ratio was found to be 0.26, the SMN2/SMN1 luciferase ratio was 2.76 (active) and the SMN2 luciferase ratio worked out at 0.46.
On to `O=c1cccc2n1CC1CNC[C@H]2C1`, for which the remaining activity in assay [4] is 96.4% (inactive). Besides, the compound was called inactive in assay [6], in assay [9] and in assay [10]. The AC50 in [18] was 2640 nM (active).
On to `COc1cccc2c1cc([N+](=O)[O-])c1c(C(=O)O)cc3c(c12)OCO3`, for which the fold fluorescence in [11] is 4.86 [at 146.5 µM] (inactive).
With `NC(=NCCC[C@H](N)C(=O)O)N[N+](=O)[O-]`, in [2], the inhibition is -2% (inactive). For the same compound, in [3], the fluorescence ratio (interference) was 1 (inactive). In assay [5], the remaining activity is 115% (inactive). For the same compound, the call in assay [12] was inactive.
For `O=C1CCCN1CC#CCN1CCCC1`, in [2], the inhibition is -4% (inactive). Moreover, the fluorescence ratio (interference) in assay [3] is 0.9 (inactive). The remaining activity was 92.7% (inactive) in assay [4] and 119% (inactive) in assay [5]. Further, the call in [12] was inactive.
